Reference: the supplement of paper PMC6555819

What was measured:
Test in all cases: PBM binding z-score (relative to random genomic background probes); higher = stronger binding; sequences stand for … in GC…GCGATTGACAGCGTAGAATGAAGG
[1] = tested on: FXR:RXRa (NR concentration 270 nM, RXRa partner concentration 90 nM)
How it was run: (§1)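 Binding z-scores were set against random background probes. The data came from custom Agilent 4×180K protein-binding microarrays carrying double-stranded probes with 34-nt variable regions, incubated 1 h with ligand-free nuclear receptor dimers. Partner-specific antibodies detected binding, and scanned fluorescence was regression-normalized.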

[2] = tested on: LXRa:RXRa (NR concentration 270 nM, RXRa partner concentration 90 nM)
How it was run: as §1

[3] = tested on: LXRa homodimer (NR concentration 270 nM)
How it was run: as §1

[4] = tested on: LXRb:RXRa (NR concentration 270 nM, RXRa partner concentration 90 nM)
How it was run: as §1

[5] = tested on: LXRb homodimer (NR concentration 270 nM)
How it was run: as §1

[6] = tested on: PPARa:RXRa (NR concentration 270 nM, RXRa partner concentration 90 nM)
How it was run: as §1

[7] = tested on: PPARg:RXRa (NR concentration 180 nM, RXRa partner concentration 90 nM)
How it was run: as §1

[8] = tested on: PPARg:RXRa 270nM:90nM, anti-RXR (NR concentration 270 nM, RXRa partner concentration 90 nM)
How it was run: as §1

[9] = tested on: PPARg:RXRa 30nM:10nM, anti-RXR (NR concentration 30 nM, RXRa partner concentration 10 nM)
How it was run: as §1

[10] = tested on: PPARg:RXRa 90nM:30nM, anti-RXR (NR concentration 90 nM, RXRa partner concentration 30 nM)
How it was run: as §1

[11] = tested on: PPARg:RXRa DBDmut IVT, anti-RXR (DBD mutation: RXRa K156A/R161A, NR concentration 270 nM, RXRa partner concentration 90 nM)
How it was run: as §1

[12] = tested on: PPARg:RXRa IVT, anti-PPARg (NR concentration 270 nM, RXRa partner concentration 90 nM)
How it was run: as §1

[13] = tested on: PPARg DBDmut:RXRa IVT, anti-PPARg (DBD mutation: PPARg1 K132A/R137A, NR concentration 270 nM, RXRa partner concentration 90 nM)
How it was run: as §1

[14] = tested on: PPARg DBDmut IVT, anti-PPARg (DBD mutation: PPARg1 K132A/R137A, NR concentration 270 nM)
How it was run: as §1

[15] = tested on: PPARg homodimer (NR concentration 180 nM)
How it was run: as §1

[16] = tested on: PXR:RXRa (NR concentration 270 nM, RXRa partner concentration 90 nM)
How it was run: as §1

[17] = tested on: PXR homodimer (NR concentration 270 nM)
How it was run: as §1

[18] = tested on: RARa:RXR (NR concentration 270 nM, RXRa partner concentration 90 nM)
How it was run: as §1

[19] = tested on: RARa homodimer (NR concentration 270 nM)
How it was run: as §1

[20] = tested on: RARb:RXRa (NR concentration 270 nM, RXRa partner concentration 90 nM)
How it was run: as §1

Sequence	PBM binding z-score [1]	PBM binding z-score [2]	PBM binding z-score [3]	PBM binding z-score [4]	PBM binding z-score [5]	PBM binding z-score [6]	PBM binding z-score [7]	PBM binding z-score [8]	PBM binding z-score [9]	PBM binding z-score [10]	PBM binding z-score [11]	PBM binding z-score [12]	PBM binding z-score [13]	PBM binding z-score [14]	PBM binding z-score [15]	PBM binding z-score [16]	PBM binding z-score [17]	PBM binding z-score [18]	PBM binding z-score [19]	PBM binding z-score [20]
TGAATGAGGTTATAAGATCAGCGAACGTTGCAAA	1.21	1.34	-0.415	0.765	-0.436	2.88	1.18	1.89	0.811	1.34	1.18	2	0.4	-0.321	-0.104	0.634	-0.373	1.33	-0.341	1.06
ACTCGTAGGACAAAGGTCAGAGCTACGCCAGTGA	3.9	4.29	1.39	3.3	0.607	5.11	7.99	7.75	6.47	8.26	1.2	3.67	0.241	0.756	4.17	3.73	0.25	4.94	1.41	4.18
CTCGAAAGGTCGTGCTCAGGTGAGTATTCCAAAC	5.42	3.85	0.158	3.32	0.259	4.52	2.26	3.47	0.582	1.86	0.897	1.51	0.28	0.396	1.7	3.33	0.16	4.06	0.262	3.76
CCGACTGGGGCAGAAAGGATACCATACCATCCGG	-0.81	-0.88	-0.438	-0.926	-1.2	-0.597	0.937	-0.0255	-0.593	-0.344	0.646	0.728	-0.578	-1.57	-0.142	-0.951	-0.394	-1.06	-0.437	0.0733
TAGCCTAGGTCATGCGGGGCAGTATAGTGTCGGC	3.99	3.24	0.431	2.23	0.295	3.56	2.18	2.41	0.0404	1.28	1.69	3.02	0.874	-0.0244	0.993	2.16	-0.37	2.61	-0.595	3.75
TCGACTAGGTTACCAATGGGGCATTCAGCTTTCT	0.55	1.5	-0.443	1.49	-0.537	1.37	0.614	1.78	2.68	2.06	4.11	2.87	0.333	0.263	0.845	0.199	-0.246	0.659	-0.05	1.18
CCTACAGGGCCACGAAAGGTCATTGATTCAGTGA	4.09	5.83	4.74	4.54	0.292	4.51	1.86	3.15	0.825	2.22	0.816	1.87	-0.216	-0.41	2.63	5.61	1.86	5.07	1.07	4.32
CCAGACGGGTGAGAAGGTAACTCAGCCTCGATTA	-0.446	-0.488	-0.527	-0.4	-1.08	0.109	0.208	0.0448	-0.616	-0.191	0.114	0.156	-1.55	-1.37	0.298	-0.708	-0.553	-0.463	-0.518	-0.128
TCAAGCAGGCCAGAGGGTCACTCAAGAGGTACGG	1.15	0.997	-0.238	1.22	-1	2.59	1.67	2.69	2.51	2.67	1.38	0.884	-1.19	-1.55	0.379	1.65	-0.357	2.52	-0.42	2.51
AGAACTAGGGCAATGAGTTGATAGCACGGGTGGC	-0.0132	-0.254	-0.285	-0.631	-0.61	2.48	4.11	3.2	1.29	2.41	7.38	6.72	1.02	0.615	0.447	0.226	0.366	0.000604	0.238	1.31
TCTAGTTGGTCACGGAGGTCACACACGACGGGTA	3.14	3.39	2.59	3.33	0.773	4.01	3.79	4.11	3.73	3.75	2.46	4.2	1.49	1.18	3.41	4.41	1.8	4.53	1.29	3.82
TCTTGTAGATTAACAGGAGGTTAAGAAAGATCGA	0.498	1.41	0.483	0.95	-0.0109	1.06	0.145	1.41	2.67	1.89	1.1	0.0101	-0.776	0.403	-0.439	0.578	0.157	1.25	0.212	0.685
TCTTGTAGATCAAGCAGGCTAAGAAAGCCTGAGT	-0.142	-0.307	-0.525	-0.376	-0.474	0.113	-0.409	0.913	2.4	1.59	1.46	0.173	-0.469	1.11	-0.6	-0.424	-0.306	-0.588	-1.2	-0.756
CCTACTGGGCCACGGAAGGTCATTGATTCAGTGA	1.94	2.96	2.27	2.25	-0.194	3.5	3.4	3.37	1.05	2.35	4.56	5.51	-0.609	-0.824	1.7	3.57	0.303	3.15	0.0822	3
